# Data taken from PubChem BioAssay AID1159580 (chemical genetic matrix, 2015).
# The campaign covered roughly 5,500 compounds. About 2,000 (36%) were called active. Inconclusive results (about 18%) are left out. This is one part of the list. A number with no mark means an inactive call. Rule as the data show it: active = normalized growth mostly below about 0.91 (no sharp cut-off); inconclusive = no clear call, values can overlap the other calls; inactive = mostly above about 0.92.
# Assay: chemical genetic growth profiling, strain panel (AID 1159580);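 also: tested at 20 µM; growth read once vehicle control cultures reached saturation at 30 °C; 1 = growth at the plate median or of vehicle wells; lower values mean less growth of the strain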
# Details: growth OD
smiles,measurement,setting,value
CC(NCCC(c1ccccc1)c1ccccc1)c1ccccc1 (configuration not stated),normalized growth,"S. cerevisiae deletion strains, locus YJR075W, strain HOC1, hits give low values",0.875 (active)
same,normalized growth,"S. cerevisiae deletion strains, locus YKL009W, strain mrt4, hits give low values",0.944
same,normalized growth,"S. cerevisiae deletion strains, locus YKL068W, hits give low values",0.981
same,normalized growth,"S. cerevisiae deletion strains, locus YKL085W, strain MDH1 (second series), hits give low values",0.985
same,normalized growth,"S. cerevisiae deletion strains, locus YKL085W, strain MDH1, hits give low values",0.985
same,normalized growth,"S. cerevisiae deletion strains, locus YKL160W, strain elf1, hits give low values",0.908
same,normalized growth,"S. cerevisiae deletion strains, locus YKL190W, strain CNB1, hits give low values",0.988
same,normalized growth,"S. cerevisiae deletion strains, locus YKR001C, strain vps1, hits give low values",0.936
same,normalized growth,"S. cerevisiae deletion strains, locus YKR026C, strain gcn3, hits give low values",1.01
same,normalized growth,"S. cerevisiae deletion strains, locus YKR091W, strain srl3, hits give low values",1
same,normalized growth,"S. cerevisiae deletion strains, locus YLL001W, strain dnm1, hits give low values",0.945
same,normalized growth,"S. cerevisiae deletion strains, locus YLL026W, hits give low values",0.981
same,normalized growth,"S. cerevisiae deletion strains, locus YLL041C, strain sdh2, hits give low values",0.997
same,normalized growth,"S. cerevisiae deletion strains, locus YLR027C, strain aat2, hits give low values",0.934
same,normalized growth,"S. cerevisiae deletion strains, locus YLR039C, strain RIC1, hits give low values",1.28
same,normalized growth,"S. cerevisiae deletion strains, locus YLR058C, strain SHM2, hits give low values",0.958
same,normalized growth,"S. cerevisiae deletion strains, locus YLR102C, strain apc9, hits give low values",0.985
same,normalized growth,"S. cerevisiae deletion strains, locus YLR113W, strain HOG1, hits give low values",1.01
same,normalized growth,"S. cerevisiae deletion strains, locus YLR221C, strain rsa3, hits give low values",0.937
same,normalized growth,"S. cerevisiae deletion strains, locus YLR258W, strain gsy2, hits give low values",0.974
same,normalized growth,"S. cerevisiae deletion strains, locus YLR262C, strain YPT6 (second series), hits give low values",0.986
same,normalized growth,"S. cerevisiae deletion strains, locus YLR262C, strain YPT6, hits give low values",1.16
same,normalized growth,"S. cerevisiae deletion strains, locus YLR268W, strain sec22, hits give low values",0.989
same,normalized growth,"S. cerevisiae deletion strains, locus YLR320W, strain mms22, hits give low values",0.898
same,normalized growth,"S. cerevisiae deletion strains, locus YLR330W, strain CHS5, hits give low values",0.992
same,normalized growth,"S. cerevisiae deletion strains, locus YLR342W, strain FKS1 (second series), hits give low values",0.885
same,normalized growth,"S. cerevisiae deletion strains, locus YLR342W, strain FKS1, hits give low values",0.993
same,normalized growth,"S. cerevisiae deletion strains, locus YLR357W, strain rsc2, hits give low values",1
same,normalized growth,"S. cerevisiae deletion strains, locus YLR370C, strain arc18, hits give low values",0.822 (active)
same,normalized growth,"S. cerevisiae deletion strains, locus YLR371W, strain rom2, hits give low values",0.97
same,normalized growth,"S. cerevisiae deletion strains, locus YLR384C, strain iki3, hits give low values",1
same,normalized growth,"S. cerevisiae deletion strains, locus YLR418C, strain cdc73, hits give low values",0.857
same,normalized growth,"S. cerevisiae deletion strains, locus YML016C, strain PPZ1, hits give low values",0.977
same,normalized growth,"S. cerevisiae deletion strains, locus YML032C, strain rad52, hits give low values",0.937
same,normalized growth,"S. cerevisiae deletion strains, locus YML120C, strain ndi1, hits give low values",0.886 (active)
same,normalized growth,"S. cerevisiae deletion strains, locus YML124C, strain tub3, hits give low values",0.991
same,normalized growth,"S. cerevisiae deletion strains, locus YMR058W, strain fet3, hits give low values",0.849 (active)
same,normalized growth,"S. cerevisiae deletion strains, locus YMR078C, strain ctf18, hits give low values",0.99
same,normalized growth,"S. cerevisiae deletion strains, locus YMR125W, strain sto1, hits give low values",0.946
same,normalized growth,"S. cerevisiae deletion strains, locus YMR129W, hits give low values",0.997
same,normalized growth,"S. cerevisiae deletion strains, locus YMR205C, strain PFK2, hits give low values",0.963
same,normalized growth,"S. cerevisiae deletion strains, locus YMR223W, strain ubp8, hits give low values",0.933
same,normalized growth,"S. cerevisiae deletion strains, locus YMR231W, strain pep5, hits give low values",0.731 (active)
same,normalized growth,"S. cerevisiae deletion strains, locus YMR263W, strain SAP30, hits give low values",0.942
same,normalized growth,"S. cerevisiae deletion strains, locus YMR307W, strain GAS1, hits give low values",0.986
same,normalized growth,"S. cerevisiae deletion strains, locus YNL067W, strain RPL9B, hits give low values",0.948
same,normalized growth,"S. cerevisiae deletion strains, locus YNL071W, strain lat1, hits give low values",0.953
same,normalized growth,"S. cerevisiae deletion strains, locus YNL128W, strain TEP1, hits give low values",0.884
same,normalized growth,"S. cerevisiae deletion strains, locus YNL153C, strain GIM3, hits give low values",0.921
same,normalized growth,"S. cerevisiae deletion strains, locus YNL183C, strain NPR1, hits give low values",0.933
same,normalized growth,"S. cerevisiae deletion strains, locus YNL209W, strain ssb2, hits give low values",0.888 (active)
same,normalized growth,"S. cerevisiae deletion strains, locus YNL233W, strain BNI4, hits give low values",0.927
same,normalized growth,"S. cerevisiae deletion strains, locus YNL248C, strain rpa49, hits give low values",0.904
same,normalized growth,"S. cerevisiae deletion strains, locus YNL250W, strain rad50, hits give low values",0.943
same,normalized growth,"S. cerevisiae deletion strains, locus YNL271C, strain bni1, hits give low values",0.99
same,normalized growth,"S. cerevisiae deletion strains, locus YNL298W, strain CLA4, hits give low values",0.974
same,normalized growth,"S. cerevisiae deletion strains, locus YNL307C, strain MCK1, hits give low values",0.974
same,normalized growth,"S. cerevisiae deletion strains, locus YNL322C, strain KRE1 (second series), hits give low values",1.03
same,normalized growth,"S. cerevisiae deletion strains, locus YNL322C, strain KRE1, hits give low values",0.97
same,normalized growth,"S. cerevisiae deletion strains, locus YNR049C, strain mso1, hits give low values",1
same,normalized growth,"S. cerevisiae deletion strains, locus YNR052C, strain pop2, hits give low values",0.92
same,normalized growth,"S. cerevisiae deletion strains, locus YOL006C, strain TOP1, hits give low values",0.468 (active)
same,normalized growth,"S. cerevisiae deletion strains, locus YOL012C, strain htz1",0.924
same,normalized growth,"S. cerevisiae deletion strains, locus YOL147C, strain pex11, hits give low values",1
same,normalized growth,"S. cerevisiae deletion strains, locus YOR001W, strain rrp6, hits give low values",0.887 (active)
same,normalized growth,"S. cerevisiae deletion strains, locus YOR061W, strain CKA2, hits give low values",0.938
same,normalized growth,"S. cerevisiae deletion strains, locus YOR069W, strain VPS5, hits give low values",0.986
same,normalized growth,"S. cerevisiae deletion strains, locus YOR070C, strain gyp1, hits give low values",0.908 (active)
same,normalized growth,"S. cerevisiae deletion strains, locus YOR080W, strain dia2, hits give low values",1
same,normalized growth,"S. cerevisiae deletion strains, locus YOR083W, strain WHI5, hits give low values",0.846 (active)
same,normalized growth,"S. cerevisiae deletion strains, locus YOR106W, strain vam3, hits give low values",0.618 (active)
same,normalized growth,"S. cerevisiae deletion strains, locus YOR136W, strain idh2, hits give low values",0.907 (active)
same,normalized growth,"S. cerevisiae deletion strains, locus YOR144C, strain elg1, hits give low values",0.989
same,normalized growth,"S. cerevisiae deletion strains, locus YOR184W, strain ser1, hits give low values",1.01
same,normalized growth,"S. cerevisiae deletion strains, locus YOR231W, strain MKK1, hits give low values",0.992
same,normalized growth,"S. cerevisiae deletion strains, locus YOR265W, strain rbl2, hits give low values",1
same,normalized growth,"S. cerevisiae deletion strains, locus YOR270C, strain vph1, hits give low values",0.375 (active)
same,normalized growth,"S. cerevisiae deletion strains, locus YOR290C, strain snf2, hits give low values",0.837 (active)
same,normalized growth,"S. cerevisiae deletion strains, locus YOR316C, strain cot1, hits give low values",0.98
same,normalized growth,"S. cerevisiae deletion strains, locus YPL051W, strain arl3, hits give low values",0.767 (active)
same,normalized growth,"S. cerevisiae deletion strains, locus YPL055C, strain LGE1, hits give low values",0.782
same,normalized growth,"S. cerevisiae deletion strains, locus YPL078C, strain atp4, hits give low values",0.939
same,normalized growth,"S. cerevisiae deletion strains, locus YPL106C, strain sse1, hits give low values",1.08
same,normalized growth,"S. cerevisiae deletion strains, locus YPL240C, strain hsp82, hits give low values",0.999
same,normalized growth,"S. cerevisiae deletion strains, locus YPL241C, strain CIN2, hits give low values",0.985
same,normalized growth,"S. cerevisiae deletion strains, locus YPL256C, strain CLN2, hits give low values",0.972
same,normalized growth,"S. cerevisiae deletion strains, locus YPR119W, strain clb2, hits give low values",0.994
same,normalized growth,"S. cerevisiae deletion strains, locus YPR141C, strain kar3, hits give low values",0.969
same,normalized growth,"S. cerevisiae deletion strains, locus YPR163C, strain tif3, hits give low values",0.872 (active)
same,normalized growth,"S. cerevisiae deletion strains, locus YPR167C, strain met16, hits give low values",0.977
same,normalized growth,"S. cerevisiae deletion strains, strain wtn01, hits give low values",0.964
same,normalized growth,"S. cerevisiae strains, strain wild type, hits give low values",0.974
